Measured values reported in PubChem BioAssay (NCI).
This is part of a sample that, as a whole, favours compounds with a hit. Of some 79,000 tested, about 15% had one in any assay. Calls of active or inactive are those of the source. Rule as the data show it: active = growth inhibition above about 70%; inactive = the rest.

What was measured:
[1] = NCI Yeast Anticancer Drug Screen. Data for the mlh1 strain (AID 171);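 also: 0% = growth of vehicle-treated control cultures of the same strain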; conditions: S. cerevisiae mlh1 strain growth inhibition, stronger effect = higher value
Procedure, shortened: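 Here the genetically defined yeast mutant is grown with each compound, and the extent to which its growth falls below that of vehicle-exposed cells is reported.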

[2] = NCI Yeast Anticancer Drug Screen. Data for the sgs1 strain (AID 173);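 also: 0% = growth of vehicle-only control cultures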; conditions: S. cerevisiae sgs1 mutant, stronger effect = higher value
Procedure, shortened: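 Relative growth inhibition, referenced to vehicle, was determined in a yeast strain with a defined alteration affecting DNA damage repair or cell cycle control after compound exposure.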

[3] = NCI Yeast Anticancer Drug Screen. Data for the mlh1 rad18 strain (AID 175); conditions: S. cerevisiae mlh1 rad18 strain growth inhibition, stronger effect = higher value
Procedure, shortened: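 In this whole-cell yeast screen, a strain with altered DNA damage repair is challenged with compound, and its growth is measured against matched vehicle-treated controls.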

[4] = NCI Yeast Anticancer Drug Screen. Data for the rad18 strain (AID 177); conditions: S. cerevisiae rad18 mutant growth inhibition, stronger effect = higher value
Procedure, shortened: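 Screen uses a yeast strain with a defined lesion in DNA damage repair; compound effect is read as loss of growth compared to untreated vehicle cultures.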

[5] = NCI Yeast Anticancer Drug Screen. Data for the rad52 strain (AID 147);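 also: 0% = growth of vehicle-treated control cultures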; conditions: S. cerevisiae rad52 mutant growth inhibition, stronger effect = higher value
Procedure, shortened: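 Measured: yeast growth inhibition. System: strain with a defined DNA damage repair alteration. Reference: vehicle-treated control cultures.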

[6] = NCI Yeast Anticancer Drug Screen. Data for the wt1 strain (AID 149);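 also: 0% = growth of vehicle-treated wt1 cultures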; conditions: S. cerevisiae wt1 strain (SPY 50644) growth inhibition, stronger effect = higher value
Procedure, shortened: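 wt1 yeast, compound-treated; % growth inhibition vs vehicle control.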

[7] = NCI Yeast Anticancer Drug Screen. Data for the rad50EPP+ strain (AID 151);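 also: 0% = growth of vehicle-treated control cultures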; conditions: S. cerevisiae rad50 mutant strain, stronger effect = higher value
Procedure, shortened: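 One strain with a rad50 alteration (rad50EPP+) was compound-treated, its growth then compared to that of vehicle controls.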

[8] = NCI Yeast Anticancer Drug Screen. Data for the mgt1 strain (AID 153); conditions: S. cerevisiae mgt1 mutant growth inhibition, stronger effect = higher value
Procedure, shortened: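 After exposure of the mgt1 yeast mutant to compound, growth was measured and reported as inhibition compared with vehicle controls.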

[9] = NCI Yeast Anticancer Drug Screen. Data for the rad50 strain (AID 155);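 also: 0% = growth of vehicle-only cultures of the same strain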; conditions: S. cerevisiae rad50 strain growth inhibition, stronger effect = higher value
Procedure, shortened: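 Genetically altered yeast (DNA repair pathway); compound treatment; growth inhibition vs vehicle ctrl.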

[10] = NCI Yeast Anticancer Drug Screen. Data for the mec2-1 strain (AID 157); conditions: S. cerevisiae mec2-1 strain, stronger effect = higher value
Procedure, shortened: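 Test agents were screened against the mec2-1 yeast strain, with defined DNA repair or cell cycle alteration. Growth was scored as inhibition against vehicle-only controls.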

[11] = NCI Yeast Anticancer Drug Screen. Data for the rad14 strain (AID 159);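 also: 0% = growth of vehicle-treated control cultures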; conditions: S. cerevisiae rad14 strain growth inhibition, stronger effect = higher value
Procedure, shortened: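 Test compounds were applied to a repair-deficient yeast strain. Its growth was then compared with that of cultures given vehicle alone, and inhibition was expressed relative to those controls.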

[12] = NCI Yeast Anticancer Drug Screen. Data for the sgs1 mgt1 strain (AID 161);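 also: 0% = growth of cultures given vehicle only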; conditions: S. cerevisiae sgs1 mgt1 strain, stronger effect = higher value
Procedure, shortened: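 Test agents were incubated with a DNA-repair-mutant yeast strain. Growth was then read and compared against vehicle-treated controls.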

[13] = NCI Yeast Anticancer Drug Screen. Data for the CLN2oe strain (AID 163);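 also: 0% = growth of vehicle-only control cultures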; conditions: S. cerevisiae CLN2oe strain, stronger effect = higher value
Procedure, shortened: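 Here, growth inhibition in a cell-cycle-altered yeast strain after compound exposure was quantified against vehicle control growth.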

[14] = NCI Yeast Anticancer Drug Screen. Data for the bub3 strain (AID 167); conditions: S. cerevisiae bub3 mutant strain, stronger effect = higher value
Procedure, shortened: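 Yeast carrying a defined mutation is treated with each compound, and growth is compared with that of vehicle-exposed cells to give inhibition.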

[15] = NCI Yeast Anticancer Drug Screen. Data for the wt2 strain (AID 169);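 also: 0% = growth of vehicle-treated yeast cultures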; conditions: S. cerevisiae wt2 strain growth inhibition, stronger effect = higher value
Procedure, shortened: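 Genetically defined yeast strains from a DNA-repair/cell-cycle panel were used. Compound-exposed yeast growth was measured, and the inhibition was calculated relative to vehicle treatment.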

[16] = NCI Yeast Anticancer Drug Screen. Data for the cln2 rad14 strain (AID 165);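 also: 0% = growth equal to vehicle treated cultures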; conditions: S. cerevisiae cln2 rad14 strain, stronger effect = higher value
Procedure, shortened: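 Growth of compound-exposed yeast (cln2 rad14 genotype) measured and expressed as inhibition relative to vehicle.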

[17] = at 5.0 µM (retest, dose inferred, filed as 0.5)
[18] = at 50.0 µM (retest, dose inferred, filed as 5.0)

Measured: growth inhibition

O=C1c2ccccc2-c2cc3ccccc3c(=O)n21
active: [1]; at 33.0 µM 74% | [2]; at 33.0 µM 76% | [2]; at 100.0 µM 77% | [3]; at 50.0 µM 81%
inactive: [1]; at 1.2 µM 4% | [1]; at 3.7 µM 19% | [1]; at 11.0 µM 66% | [1]; at 100.0 µM 63% | [2]; at 1.2 µM 22% | [2]; at 3.7 µM 14% | [2]; at 11.0 µM 47% | [3]; [17] -13% | [3]; [18] 63% | [4]; at 1.2 µM -22% | [4]; at 3.7 µM -17% | [4]; at 11.0 µM 28% | [4]; at 33.0 µM 63% | [4]; at 100.0 µM 59%

CCCCCCCN(CCCCCCC)CC(=O)c1ccc2cc(Cl)c3ccccc3c2c1
active: [5]; at 11.0 µM 98% | [5]; at 33.0 µM 96% | [5]; at 100.0 µM 92% | [6]; at 11.0 µM 97% | [6]; at 33.0 µM 97% | [6]; at 100.0 µM 92% | [7]; at 100.0 µM 94% | [8]; at 11.0 µM 98% | [8]; at 33.0 µM 98% | [8]; at 100.0 µM 95% | [9]; at 11.0 µM 98% | [9]; at 33.0 µM 97% | [9]; [18] 93% | [9]; at 50.0 µM 99.3% | [9]; at 100.0 µM 92% | [10]; at 11.0 µM 78% | [10]; at 33.0 µM 98% | [10]; [18] 96% | [10]; at 50.0 µM 99.4% | [10]; at 100.0 µM 96% | [11]; at 11.0 µM 98% | [11]; at 33.0 µM 97% | [11]; at 100.0 µM 95% | [12]; [18] 96% | [12]; at 50.0 µM 99.2% | [13]; at 11.0 µM 98% | [13]; at 33.0 µM 97% | [13]; at 100.0 µM 92% | [14]; at 11.0 µM 98% | [14]; at 33.0 µM 97% | [14]; [18] 95% | [14]; at 50.0 µM 98.2% | [14]; at 100.0 µM 94% | [15]; at 11.0 µM 98% | [15]; at 33.0 µM 97% | [15]; at 100.0 µM 95% | [1]; at 11.0 µM 98% | [1]; at 33.0 µM 97% | [1]; at 100.0 µM 93% | [2]; at 11.0 µM 98% | [2]; at 33.0 µM 97% | [2]; at 100.0 µM 93% | [3]; [18] 94% | [3]; at 50.0 µM 99.5% | [4]; at 11.0 µM 98% | [4]; at 33.0 µM 97% | [4]; at 100.0 µM 93%
inactive: [5]; at 1.2 µM 3% | [5]; at 3.7 µM 19% | [6]; at 1.2 µM -7% | [6]; at 3.7 µM 18% | [7]; at 1.2 µM -5% | [7]; at 3.7 µM 0% | [7]; at 11.0 µM 29% | [7]; at 33.0 µM 58% | [8]; at 1.2 µM 5% | [8]; at 3.7 µM 19% | [9]; at 1.2 µM 2% | [9]; at 3.7 µM 28% | [9]; [17] 39% | [10]; at 1.2 µM 1% | [10]; at 3.7 µM 0% | [10]; [17] 26% | [11]; at 1.2 µM 36% | [11]; at 3.7 µM 50% | [12]; [17] 60% | [13]; at 1.2 µM 1% | [13]; at 3.7 µM 22% | [14]; at 1.2 µM 9% | [14]; at 3.7 µM 24% | [14]; [17] 26% | [15]; at 1.2 µM 32% | [15]; at 3.7 µM 64% | [1]; at 1.2 µM -9% | [1]; at 3.7 µM 40% | [2]; at 1.2 µM 5% | [2]; at 3.7 µM 26% | [3]; [17] 25% | [4]; at 1.2 µM -9% | [4]; at 3.7 µM 19%

Cc1cccc(/C=N/NC(=S)NC2CCCCC2)n1
active: [9]; [18] 77% | [12]; at 50.0 µM 70.8% | [14]; [18] 79% | [14]; at 50.0 µM 72.7%
inactive: [5]; at 1.2 µM -8% | [5]; at 3.7 µM -9% | [5]; at 11.0 µM -8% | [5]; at 33.0 µM 9% | [5]; at 100.0 µM 6% | [6]; at 1.2 µM -7% | [6]; at 3.7 µM -6% | [6]; at 11.0 µM -4% | [6]; at 33.0 µM 10% | [6]; at 100.0 µM 6% | [7]; at 1.2 µM -8% | [7]; at 3.7 µM -8% | [7]; at 11.0 µM -13% | [7]; at 33.0 µM -13% | [7]; at 100.0 µM -12% | [8]; at 1.2 µM -5% | [8]; at 3.7 µM -8% | [8]; at 11.0 µM 19% | [8]; at 33.0 µM 20% | [8]; at 100.0 µM 21% | [9]; at 1.2 µM -7% | [9]; at 3.7 µM -9% | [9]; [17] -32% | [9]; at 11.0 µM -33% | [9]; at 33.0 µM 13% | [9]; at 50.0 µM 39.5% | [9]; at 100.0 µM 7% | [10]; at 1.2 µM 1% | [10]; at 3.7 µM -6% | [10]; [17] -23% | [10]; at 11.0 µM -5% | [10]; at 33.0 µM 11% | [10]; [18] 64% | [10]; at 50.0 µM 54.8% | [10]; at 100.0 µM 8% | [11]; at 1.2 µM -7% | [11]; at 3.7 µM -15% | [11]; at 11.0 µM -11% | [11]; at 33.0 µM 28% | [11]; at 100.0 µM 26% | [12]; [17] -25% | [12]; [18] 51% | [13]; at 1.2 µM -14% | [13]; at 3.7 µM -17% | [13]; at 11.0 µM -23% | [13]; at 33.0 µM 18% | [13]; at 100.0 µM 12% | [16]; [17] -24% | [16]; [18] 20% | [16]; at 50.0 µM 40.6% | [14]; at 1.2 µM -6% | [14]; at 3.7 µM -3% | [14]; [17] -30% | [14]; at 11.0 µM 16% | [14]; at 33.0 µM 32% | [14]; at 100.0 µM 20% | [1]; at 1.2 µM -6% | [1]; at 3.7 µM -4% | [1]; at 11.0 µM -3% | [1]; at 33.0 µM 12% | [1]; at 100.0 µM 8% | [2]; at 1.2 µM -3% | [2]; at 3.7 µM -2% | [2]; at 11.0 µM 9% | [2]; at 33.0 µM 40% | [2]; at 100.0 µM 29% | [3]; [17] -19% | [3]; [18] 55% | [3]; at 50.0 µM 62.5%
